# Bioassay records as filed in PubChem.
# Most compounds without a hit are left out; they make up all but 7.3% or so of the library.
# Rab9 promoter act: activators of Rab9 promoter; 320,000 compounds, 2.8% hits; Huh7 Rab9 promoter-luciferase reporter, luminescence, 24 h; Potency, µM (highest dose often 9.22 µM), for inactives: top-dose activation, negative = inhibition, most hits filed as activators; also: % of control where 0% means no effect; nearly all actives have a fitted effect of over 60% in size
#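 Huh7 cells stably carrying a Rab9 promoter-luciferase reporter, 1500 cells per well in OP-MEM I with 10% FBS, treated with compound 24 hours at 37C. Luciferase activity read by luminescence after 10 minutes with Amplite reagent.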
# FLuc counter: counter-screen for miR-21 project: firefly luciferase inhibitors or activators. Potency, µM (series often up to 57.5 µM), for the others: at the top dose activity change, negative = inhibition, hits mostly inhibitors. 360,000 compounds, 6.9% hits. AID 588342. purified FLuc, Km substrates, luminescence inhibition;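 also: plate controls were vehicle for no effect and reference inhibitor for full effect; nearly all actives have a fitted effect of over 55% in size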
# Target sequence (P08659 whole entry, looked up): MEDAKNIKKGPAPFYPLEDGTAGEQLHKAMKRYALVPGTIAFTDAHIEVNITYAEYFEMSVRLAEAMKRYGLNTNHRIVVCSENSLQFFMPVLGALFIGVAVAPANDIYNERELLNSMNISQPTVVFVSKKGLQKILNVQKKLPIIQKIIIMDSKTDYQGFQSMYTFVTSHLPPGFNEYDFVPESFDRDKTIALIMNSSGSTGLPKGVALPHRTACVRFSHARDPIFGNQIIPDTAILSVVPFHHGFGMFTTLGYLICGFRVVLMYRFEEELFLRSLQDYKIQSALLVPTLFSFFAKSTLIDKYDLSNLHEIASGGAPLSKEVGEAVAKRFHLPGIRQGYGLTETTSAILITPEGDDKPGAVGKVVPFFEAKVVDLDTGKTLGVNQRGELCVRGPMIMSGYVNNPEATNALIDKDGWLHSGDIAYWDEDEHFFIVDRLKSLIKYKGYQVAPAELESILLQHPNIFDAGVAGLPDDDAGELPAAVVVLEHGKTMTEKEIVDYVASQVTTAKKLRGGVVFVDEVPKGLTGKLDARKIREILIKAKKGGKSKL
#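 Biochemical qHTS of compounds, final roughly 60 µM downward over six points, against 10 nM purified firefly luciferase using Km concentrations of substrates (10 uM D-luciferin, 10 uM ATP) in Tris acetate pH 7.5 buffer; luminescence output.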
# SMN2 splice up: increases expression of the SMN2 splice variant. HEK293 SMN2-luciferase splicing reporter, luminescence, 30-36 h. Potency, µM (series often up to 46.1 µM), inactives show at the top dose activity change, positive = activation, hits mostly activators. 210,000 compounds, 2.8% hits. AID 1458; also: % of control where 0% means no effect; nearly all actives have a fitted effect of over 55% in size
#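 HEK293 cells carry an SMN2 […]–luciferase reporter in which exon 7 inclusion puts luciferase in frame. Cells were plated 10-12 h before compound addition, then incubated 30-36 h at 37C. ONE-Glo luminescence was read; sodium butyrate at 4.5 mM final served as control.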
# NPC1 prom act: NPC1 promoter activation; Potency, µM (doses to about 9.22 µM), for inactives: top-dose activation, hits mostly activators; 320,000 compounds, 2.4% hits; Huh7 NPC1 promoter luciferase reporter, 24 h; also: % of control where 0% means no effect; nearly all actives have a fitted effect of over 60% in size
#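 NPC1 promoter–luciferase Huh7 cells; 24 h compound; luminescence.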
# uPA surface inh: blocks generation of uPA at the cell surface; Potency, µM (titrated, usually from 38.3 µM), for inactives: at the top dose activity change, negative = inhibition, hits mostly inhibitors; cell surface uPA generation assay, qHTS; 330,000 compounds, 0.31% hits; AID 540303; active = well fitted inhibition curve with a large enough effect; inconclusive = small, poorly fitted or top-dose-only effect; inactive = no such curve, though single readings can be large or run the other way; tested in mouse RAW 264.7 cells; also: % is scaled to controls: 0 for no effect and ±100 for the full control effect; nearly all actives have a fitted effect of over 55% in size
# ELG1 genotoxic: inducers of genotoxicity in HEK293T ELG1-luciferase cells | Potency, µM (titrated, usually from 46 µM), inactives show at the highest dose activity change, positive = activation, usual class: activators | 330,000 compounds, 1.3% hits | AID 504466 | HEK293T ELG1-luciferase reporter, luminescence, 16 h; also: % of control where 0% means no effect; nearly all actives have a fitted effect of over 60% in size
#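 Genotoxic stress is detected as increased luminescence from luciferase-tagged ELG1 in HEK293T cells, measured with ONE-Glo after a 16 hr treatment at 37 °C.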
# Numbers without * were called inactive; u = inconclusive; x = no result given. Unless noted, calls follow the shape of the dose curve; as a rule, active = well fitted curve in the direction sought with a large enough effect; inconclusive = small, poorly fitted or top-dose-only effect, or another doubt; inactive = no such curve, though single readings can be large; an effect the other way counts as inactive or inconclusive. Potency is read from the fitted curve at half-maximal effect.
SMILES,Rab9 promoter act,FLuc counter,SMN2 splice up,NPC1 prom act,uPA surface inh,ELG1 genotoxic
COc1ccccc1CNC(=O)C1CCCN(C(=O)c2cnn(-c3ccc(F)cc3)c2-n2cccc2)C1 (centres undefined),x,-0.3%,x,x,x,x
Cc1ccc(OCc2nnc(SCC(=O)Nc3ccccc3C(C)C)o2)cc1,x,-13.6%,x,x,x,x
O=C(NCc1ccc(Cl)cc1)Nc1ccc(F)cc1,u,-23.4%,x,5.2%,-5.1%,u
Clc1ccc(-n2ncc3c(NCc4ccc5c(c4)OCO5)ncnc32)cc1,6.7%,u,-13.8%,10.1%,-0.1%,u
CCOC(=O)CSc1nc2ccc(NC(=O)c3ccc(C)cc3)cc2s1,x,5.36µM*,x,x,x,x
Cc1ccc(Nc2cc(-n3cccn3)ncn2)c(C)c1,2.51µM*,10.7µM*,23.8%,3.55µM*,u,7.31µM*
CN(CC(=O)Nc1ccccc1Br)C(=O)CNC(=O)c1ccc(Oc2ccccc2)cc1,1.7%,15.1µM*,x,18.0%,-6.2%,-0.5%
CCS(=O)(=O)N1CCC2(CC1)OC(=O)C(C)=C2C(=O)NCc1ccccc1C,x,-9.8%,x,x,x,x
CC1(C)CC(=O)c2sc(NC(=O)c3ccc4ncsc4c3)nc2C1,u,1.9µM*,11.2µM*,u,u,u
O=C(Nc1ccncc1)c1ccc2c(c1)C(=O)N(CC1CCCO1)C2=O (centres undefined),-0.8%,-5.7%,-2.7%,-2.0%,4.4%,1.7%
N#C/C(=C\c1cccnc1)c1nc2c(s1)CCCC2,3.98µM*,12µM*,12.6µM*,3.55µM*,-6.6%,16.4µM*
Cc1cc2oc(=O)c(CC(=O)O)c(C)c2c2occ(-c3ccc(F)cc3)c12,x,6.75µM*,11.6%,x,x,x
CCCCOC(=O)c1ccc(O)cc1,0.9%,u,u,1.0%,-10.5%,8.2%
COc1ccc(C(=O)Nc2ccc3ccccc3c2)c(OC)c1,u,0.849µM*,x,3.55µM*,0.4%,2.06µM*
O=C(Nc1ccc(C(=O)OC[C@@H]2CCCN3CCCC[C@H]23)cc1)c1cccc(Br)c1,-1.9%,-1.3%,-2.0%,-0.4%,1.0%,-1.3%
O=C(Oc1ccc(OC(=O)C2CCC2)cc1)C1CCC1,-5.1%,u,-5.8%,-2.8%,-24.0%,-0.4%
CSc1ccccc1NC(=O)Nc1cccc(Cl)c1C,0.7%,-2.1%,-45.5%,-1.8%,-4.4%,19.4%
COc1ccc(OC)c(NC(=O)N2CC3CCCN3c3ccccc32)c1 (centres undefined),x,-5.7%,x,x,x,x
COc1ccc(OC)c(C(=O)/C=C/c2cccnc2)c1,-7.6%,1.6%,x,-7.2%,-13.9%,0.0%
COc1ccc(C(=O)NCCN2CCOCC2)c(OC)c1,2.6%,-1.7%,11.2%,-4.0%,3.4%,-0.5%
c1ccc(-c2csc(Nc3cccnc3)n2)nc1,u,19µM*,u,u,x,u
CNC(=O)COC(=O)C1CCN(S(=O)(=O)c2ccc3c(c2)OCCO3)CC1,-2.0%,2.4%,x,-1.7%,-4.2%,2.5%
CCOc1ccccc1NC(=O)COC(=O)c1cn(CC)c2nc(C)ccc2c1=O,x,-11.8%,7.8%,x,x,x
Nc1c(C(=O)Nc2ccc3c(c2)OCCO3)nnn1Cc1cccc(F)c1,3.16µM*,u,x,3.55µM*,1.9%,u
O=C(Nc1ccccn1)c1onc2c1CCCC2,0.398µM*,0.757µM*,0.708µM*,0.355µM*,-5.6%,u
SMILES,Rab9 promoter act,FLuc counter,SMN2 splice up,NPC1 prom act,uPA surface inh,ELG1 genotoxic
COc1ccccc1C=NNC(=O)NN=Cc1ccccc1OC,x,x,x,x,-8.6%,x
COc1ccc(CCN2C(=O)CN(C3CCCCCC3)C(=O)C2c2ccc(C)cc2)cc1OC (centres undefined),x,3.6%,x,x,x,x
CCCCCCSc1cccc(-c2nc3ccc(Cl)cn3c2NCCCC)c1,x,x,x,x,-0.4%,x
COc1ccc(/C=C2\SC(=O)N(CCNC(=O)CCS(=O)(=O)c3ccc(C)cc3)C2=O)cc1,2.82µM*,9.53µM*,15.8µM*,u,-3.5%,u
COc1cc(NC(=O)c2ccc3c(c2)OCCO3)ccc1NC(=O)c1ccco1,29.4%,3.38µM*,x,22.4%,2.6%,0.6%
O=C(CN1CCCCC1)Nc1nc(-c2ccccc2)cs1,22.4%,21.3µM*,x,u,-2.1%,u
COc1ccc(NC(=O)CCCc2ccccc2)cc1OC,3.98µM*,u,x,3.55µM*,3.4%,18.3µM*
Cc1ccc(NC(=O)c2ccc(Cl)c(NC(=O)c3cccs3)c2)cc1,8.6%,10.7µM*,x,22.0%,-5.1%,3.3%
Cc1cccc(-c2nc3sc(C)cc3c(=O)o2)c1,12.5%,2.69µM*,x,23.0%,-0.1%,12.3%
CCc1ccc(NC2=CC(=O)C(=O)c3ccccc32)cc1,-4.4%,10.7µM*,x,1.3%,-10.1%,-5.8%
COc1cc(C(=O)Nc2ccc(-c3nc4cc(C)ccc4o3)c(O)c2)cc(OC)c1OC,-3.6%,1.2%,-17.7%,-3.6%,3.0%,-9.1%
CCOc1ccc(C(=O)NC(Cc2ccccc2)C(=O)OC)cc1 (centres undefined),u,4.78µM*,7.6%,27.5%,-1.8%,7.8%
CC1CCc2c(sc(NC(=O)c3cc(-c4ccc(Br)cc4)on3)c2C(N)=O)C1 (centres undefined),x,-13.1%,3.5%,x,x,x
COc1ccc(-n2c(=O)c3c4c(sc3n3c(SC(C)C)nnc23)COC(C(C)C)C4)cc1 (centres undefined),x,-3.6%,1.0%,x,x,x
COC(=O)c1ccc(/C=C/C(=O)c2ccc(OC)cc2)cc1,9.4%,10.7µM*,-15.0%,u,x,1.8%
CCOC(=O)c1cc2c(nc1N)CC(C)(CC)OC2 (centres undefined),3.16µM*,u,u,u,-3.3%,13µM*
Cc1cc(C)n2c(Nc3ccccc3C)c(-c3cccs3)nc2n1,x,1.1%,3.1%,x,x,x
Cc1ccnc(NC(=O)CNC(=O)c2sc3ccccc3c2Cl)c1,27.9%,12µM*,x,27.9%,-0.1%,10.3µM*
COC(=O)C(Cc1ccc(OC(=O)c2ccccc2Cl)cc1)N1Cc2ccccc2C1=O (centres undefined),3.98µM*,u,27.5%,u,-11.8%,15.2%
COc1ccc(-c2cc3ccc(O)c(CN4CCN(C)CC4)c3oc2=O)cc1OC,x,-10.2%,x,x,x,x
O=C(Oc1ccc2ccc(O)cc2c1)c1ccccc1Cl,0.3%,2.39µM*,x,23.9%,-2.6%,u
Cc1nn(C)cc1CNC(=O)Nc1ccc(Cl)c(Cl)c1,2.51µM*,23.9µM*,-22.4%,3.16µM*,-2.3%,13µM*
